# In publication PMC7862700, “An all-to-all approach to the identification of sequence-specific readers for epigenetic DNA modifications on cytosine”:
# Key:
# Assay in all cases: DAPPL (digital affinity profiling via proximity ligation, sequencing); 10 mM Tris-HCl pH 7.5, 50 mM NaCl, 1 mM DTT, 4% glycerol, room temperature, 30 min; GST-TFs on glutathione beads, 16-mer random dsDNA library, 0.1% formaldehyde crosslink after washing; high values mean tight binding
# Conditions in all cases: protein: recombinant; tags: N-terminal GST; dsDNA, one strand shown
# [1] = target: T1, FLI1 (Homo sapiens, UniProt Q01543 1-452)
# T1 sequence: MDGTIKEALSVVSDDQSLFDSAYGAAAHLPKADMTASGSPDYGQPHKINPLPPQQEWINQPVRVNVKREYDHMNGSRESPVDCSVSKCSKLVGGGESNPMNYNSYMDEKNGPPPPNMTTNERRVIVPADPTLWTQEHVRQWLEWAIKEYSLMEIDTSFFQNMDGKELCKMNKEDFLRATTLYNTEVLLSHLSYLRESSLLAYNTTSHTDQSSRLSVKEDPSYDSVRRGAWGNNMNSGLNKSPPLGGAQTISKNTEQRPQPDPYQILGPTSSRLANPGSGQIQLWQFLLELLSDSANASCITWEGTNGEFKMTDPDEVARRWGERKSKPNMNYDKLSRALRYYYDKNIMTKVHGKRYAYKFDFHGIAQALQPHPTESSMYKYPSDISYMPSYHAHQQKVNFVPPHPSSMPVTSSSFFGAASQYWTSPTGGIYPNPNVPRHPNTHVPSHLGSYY
# Summary of the method: (§1)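 After expression in yeast as GST fusions, human transcription factors were bound to glutathione beads, DNA-barcoded and mixed with a tag-only sample. The pools were incubated with 200 nmole of a 16-mer random double-stranded DNA library in Tris/NaCl/DTT/glycerol buffer (30 min, room temperature), washed and crosslinked with 0.1% formaldehyde. Proximity ligation with BsaI/T4 ligase ran for 1 h at 37 °C, before PCR amplification and sequencing on an Illumina NextSeq500. Binding signal is a hexamer's read frequency for a factor divided by its frequency for the tag-only sample.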
# [2] = target: T2, ELK1 (Homo sapiens, UniProt P19419 1-428)
# T2 sequence: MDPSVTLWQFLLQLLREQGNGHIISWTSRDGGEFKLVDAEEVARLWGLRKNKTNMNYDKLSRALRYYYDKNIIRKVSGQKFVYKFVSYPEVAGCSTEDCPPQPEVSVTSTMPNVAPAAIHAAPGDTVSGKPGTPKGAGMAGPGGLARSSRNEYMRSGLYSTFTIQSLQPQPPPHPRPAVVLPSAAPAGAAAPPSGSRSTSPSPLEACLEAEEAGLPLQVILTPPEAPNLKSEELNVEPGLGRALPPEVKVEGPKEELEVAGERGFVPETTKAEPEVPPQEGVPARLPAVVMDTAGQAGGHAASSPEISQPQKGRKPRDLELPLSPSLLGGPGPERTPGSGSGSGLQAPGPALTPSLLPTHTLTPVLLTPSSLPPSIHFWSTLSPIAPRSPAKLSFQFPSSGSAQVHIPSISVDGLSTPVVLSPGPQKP
# Summary of the method: as §1
# [3] = target: T3, GABPA (Homo sapiens, UniProt Q06546 1-454)
# T3 sequence: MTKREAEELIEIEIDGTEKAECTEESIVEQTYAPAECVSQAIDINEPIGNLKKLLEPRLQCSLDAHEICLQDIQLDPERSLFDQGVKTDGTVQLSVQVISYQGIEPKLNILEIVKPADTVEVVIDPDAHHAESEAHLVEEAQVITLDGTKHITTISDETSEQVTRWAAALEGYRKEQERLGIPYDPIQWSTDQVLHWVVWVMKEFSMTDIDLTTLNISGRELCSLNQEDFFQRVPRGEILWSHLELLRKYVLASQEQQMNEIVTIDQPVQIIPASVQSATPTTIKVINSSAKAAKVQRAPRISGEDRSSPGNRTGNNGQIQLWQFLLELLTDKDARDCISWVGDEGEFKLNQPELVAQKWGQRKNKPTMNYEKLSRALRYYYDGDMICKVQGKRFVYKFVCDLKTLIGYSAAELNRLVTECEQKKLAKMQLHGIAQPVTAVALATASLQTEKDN
# Summary of the method: as §1
# [4] = target: T4, ERG (Homo sapiens, UniProt P11308 1-479)
# T4 sequence: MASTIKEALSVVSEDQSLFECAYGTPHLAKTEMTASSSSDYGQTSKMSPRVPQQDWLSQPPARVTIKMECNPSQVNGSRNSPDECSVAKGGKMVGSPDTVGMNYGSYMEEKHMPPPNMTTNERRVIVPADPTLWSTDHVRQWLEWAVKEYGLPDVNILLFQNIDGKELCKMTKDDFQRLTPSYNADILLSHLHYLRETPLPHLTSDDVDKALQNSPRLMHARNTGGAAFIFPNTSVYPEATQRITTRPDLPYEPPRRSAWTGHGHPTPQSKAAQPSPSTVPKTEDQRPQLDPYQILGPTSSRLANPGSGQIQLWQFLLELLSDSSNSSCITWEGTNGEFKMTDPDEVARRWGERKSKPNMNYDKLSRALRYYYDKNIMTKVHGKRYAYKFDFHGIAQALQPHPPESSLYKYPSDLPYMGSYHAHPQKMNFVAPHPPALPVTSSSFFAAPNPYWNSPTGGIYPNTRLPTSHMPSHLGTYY
# Summary of the method: as §1
# [5] = target: ELF1 (Homo sapiens, UniProt P32519 1-619)
# ELF1, sequence (P32519 whole entry): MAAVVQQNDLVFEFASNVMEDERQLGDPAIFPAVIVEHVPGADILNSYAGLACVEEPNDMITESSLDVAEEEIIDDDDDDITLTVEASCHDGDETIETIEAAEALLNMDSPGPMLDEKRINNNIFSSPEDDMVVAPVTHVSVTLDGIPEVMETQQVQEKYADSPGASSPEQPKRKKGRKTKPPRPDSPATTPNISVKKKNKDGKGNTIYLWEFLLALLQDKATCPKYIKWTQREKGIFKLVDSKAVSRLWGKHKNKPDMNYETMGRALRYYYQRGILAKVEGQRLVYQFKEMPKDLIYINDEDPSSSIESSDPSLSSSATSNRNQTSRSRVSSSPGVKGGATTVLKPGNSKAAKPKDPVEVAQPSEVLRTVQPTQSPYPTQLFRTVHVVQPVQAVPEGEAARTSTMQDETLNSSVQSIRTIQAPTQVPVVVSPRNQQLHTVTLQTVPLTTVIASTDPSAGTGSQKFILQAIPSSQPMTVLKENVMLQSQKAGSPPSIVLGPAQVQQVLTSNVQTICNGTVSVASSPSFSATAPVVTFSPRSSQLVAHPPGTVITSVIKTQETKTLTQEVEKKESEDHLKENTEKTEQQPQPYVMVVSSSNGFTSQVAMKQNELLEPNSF
# Summary of the method: as §1
# [6] = target: T5, EHF (Homo sapiens, UniProt Q9NZC4 1-300)
# T5 sequence: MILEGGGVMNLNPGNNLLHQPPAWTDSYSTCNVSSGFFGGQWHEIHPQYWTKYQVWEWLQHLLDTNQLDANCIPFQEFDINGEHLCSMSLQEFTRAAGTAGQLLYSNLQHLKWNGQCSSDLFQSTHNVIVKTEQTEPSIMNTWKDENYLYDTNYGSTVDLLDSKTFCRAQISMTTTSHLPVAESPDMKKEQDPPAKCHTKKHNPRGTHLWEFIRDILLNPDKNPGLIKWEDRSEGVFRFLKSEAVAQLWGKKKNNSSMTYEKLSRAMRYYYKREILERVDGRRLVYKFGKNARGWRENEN
# Summary of the method: as §1
# [7] = target: SPI1 (Homo sapiens, UniProt P17947 1-270)
# Summary of the method: as §1
# [8] = target: SPIB (Homo sapiens, UniProt Q01892 1-262)
# SPIB, sequence (Q01892 whole entry): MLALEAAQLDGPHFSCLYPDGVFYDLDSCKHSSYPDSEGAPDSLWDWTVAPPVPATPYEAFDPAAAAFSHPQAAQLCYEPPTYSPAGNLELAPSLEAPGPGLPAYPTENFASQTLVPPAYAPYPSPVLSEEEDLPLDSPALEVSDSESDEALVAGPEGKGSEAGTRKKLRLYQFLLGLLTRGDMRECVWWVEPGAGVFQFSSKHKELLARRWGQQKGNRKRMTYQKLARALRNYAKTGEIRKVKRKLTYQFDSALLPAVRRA
# Summary of the method: as §1
# [9] = target: T6, ELK3 (Homo sapiens, UniProt P41970 1-407)
# T6 sequence: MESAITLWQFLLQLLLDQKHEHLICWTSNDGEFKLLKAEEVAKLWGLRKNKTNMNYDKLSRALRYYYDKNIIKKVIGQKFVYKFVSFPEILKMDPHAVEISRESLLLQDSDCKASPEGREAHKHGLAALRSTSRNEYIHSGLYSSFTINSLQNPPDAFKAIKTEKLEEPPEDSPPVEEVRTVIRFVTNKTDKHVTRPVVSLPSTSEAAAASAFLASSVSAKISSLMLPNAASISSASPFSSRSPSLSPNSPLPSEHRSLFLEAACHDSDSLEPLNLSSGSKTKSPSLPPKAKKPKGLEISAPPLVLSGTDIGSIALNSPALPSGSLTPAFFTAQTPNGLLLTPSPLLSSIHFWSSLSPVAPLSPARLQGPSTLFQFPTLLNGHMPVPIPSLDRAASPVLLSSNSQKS
# Summary of the method: as §1
# [10] = target: T7, FEV (Homo sapiens, UniProt Q99581 1-238)
# T7 sequence: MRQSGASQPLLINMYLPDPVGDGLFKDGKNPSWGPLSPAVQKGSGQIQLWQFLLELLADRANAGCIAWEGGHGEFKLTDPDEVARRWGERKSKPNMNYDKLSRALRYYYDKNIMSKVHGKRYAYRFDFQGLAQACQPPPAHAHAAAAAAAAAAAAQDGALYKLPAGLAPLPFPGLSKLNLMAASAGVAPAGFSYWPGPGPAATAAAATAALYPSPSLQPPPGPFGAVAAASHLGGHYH
# Summary of the method: as §1
# [11] = target: ETV5 (Homo sapiens, UniProt P41161 1-510)
# ETV5, sequence (P41161 whole entry): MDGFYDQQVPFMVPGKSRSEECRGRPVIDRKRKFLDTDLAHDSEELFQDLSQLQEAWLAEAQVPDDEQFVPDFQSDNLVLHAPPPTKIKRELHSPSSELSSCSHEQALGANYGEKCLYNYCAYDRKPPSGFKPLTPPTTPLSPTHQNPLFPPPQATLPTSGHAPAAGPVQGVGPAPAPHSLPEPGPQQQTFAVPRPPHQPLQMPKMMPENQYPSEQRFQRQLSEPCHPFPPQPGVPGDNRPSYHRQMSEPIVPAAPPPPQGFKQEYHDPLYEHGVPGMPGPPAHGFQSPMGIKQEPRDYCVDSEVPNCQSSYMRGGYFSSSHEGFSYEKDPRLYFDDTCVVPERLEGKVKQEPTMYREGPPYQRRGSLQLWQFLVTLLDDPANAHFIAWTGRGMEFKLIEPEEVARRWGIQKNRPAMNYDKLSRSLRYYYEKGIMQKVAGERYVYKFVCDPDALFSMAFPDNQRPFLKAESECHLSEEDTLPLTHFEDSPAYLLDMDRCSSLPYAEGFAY
# Summary of the method: as §1
# [12] = target: T8, SPIC (Homo sapiens, UniProt Q8N5J4 1-248)
# T8 sequence: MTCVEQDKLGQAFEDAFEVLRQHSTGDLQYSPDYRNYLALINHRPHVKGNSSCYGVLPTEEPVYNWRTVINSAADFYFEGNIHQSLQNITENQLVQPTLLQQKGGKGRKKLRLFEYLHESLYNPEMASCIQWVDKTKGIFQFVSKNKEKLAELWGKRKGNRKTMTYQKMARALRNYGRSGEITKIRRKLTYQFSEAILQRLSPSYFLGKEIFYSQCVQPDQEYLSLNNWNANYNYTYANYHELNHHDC
# Summary of the method: as §1
# [13] = target: ELF4 (Homo sapiens, UniProt Q99607 1-663)
# ELF4, sequence (Q99607 whole entry): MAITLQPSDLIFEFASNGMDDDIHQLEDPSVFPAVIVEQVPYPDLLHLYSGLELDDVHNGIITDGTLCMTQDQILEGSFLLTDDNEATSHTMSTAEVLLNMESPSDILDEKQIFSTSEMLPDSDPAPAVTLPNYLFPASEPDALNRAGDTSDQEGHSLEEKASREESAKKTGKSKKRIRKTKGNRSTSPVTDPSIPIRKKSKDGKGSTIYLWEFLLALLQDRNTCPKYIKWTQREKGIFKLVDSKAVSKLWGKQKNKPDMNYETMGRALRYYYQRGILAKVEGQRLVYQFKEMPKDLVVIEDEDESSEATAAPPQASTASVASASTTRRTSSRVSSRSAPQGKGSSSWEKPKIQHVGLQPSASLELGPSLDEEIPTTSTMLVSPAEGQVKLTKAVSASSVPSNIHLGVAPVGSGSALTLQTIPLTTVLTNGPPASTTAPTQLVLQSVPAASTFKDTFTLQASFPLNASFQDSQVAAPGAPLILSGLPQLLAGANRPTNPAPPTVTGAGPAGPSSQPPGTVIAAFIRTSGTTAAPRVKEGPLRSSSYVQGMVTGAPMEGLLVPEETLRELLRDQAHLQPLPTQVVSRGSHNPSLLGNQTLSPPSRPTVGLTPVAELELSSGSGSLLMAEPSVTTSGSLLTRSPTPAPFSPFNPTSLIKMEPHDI
# Summary of the method: as §1
# [14] = target: T9, ELK4 (Homo sapiens, UniProt P28324-2 1-405)
# T9 sequence: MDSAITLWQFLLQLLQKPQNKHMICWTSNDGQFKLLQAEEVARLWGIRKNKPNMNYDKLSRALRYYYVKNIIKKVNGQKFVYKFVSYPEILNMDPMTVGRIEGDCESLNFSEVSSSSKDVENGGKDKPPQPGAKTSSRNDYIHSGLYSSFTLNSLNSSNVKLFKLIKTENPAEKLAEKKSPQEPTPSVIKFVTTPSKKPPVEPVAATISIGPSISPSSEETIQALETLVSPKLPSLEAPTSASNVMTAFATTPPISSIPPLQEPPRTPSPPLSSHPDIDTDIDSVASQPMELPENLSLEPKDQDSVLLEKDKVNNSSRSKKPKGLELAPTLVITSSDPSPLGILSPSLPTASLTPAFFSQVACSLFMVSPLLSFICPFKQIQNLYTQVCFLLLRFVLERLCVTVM
# Summary of the method: as §1
# [15] = target: T10, ETV2 (Homo sapiens, UniProt O00321 1-342)
# T10 sequence: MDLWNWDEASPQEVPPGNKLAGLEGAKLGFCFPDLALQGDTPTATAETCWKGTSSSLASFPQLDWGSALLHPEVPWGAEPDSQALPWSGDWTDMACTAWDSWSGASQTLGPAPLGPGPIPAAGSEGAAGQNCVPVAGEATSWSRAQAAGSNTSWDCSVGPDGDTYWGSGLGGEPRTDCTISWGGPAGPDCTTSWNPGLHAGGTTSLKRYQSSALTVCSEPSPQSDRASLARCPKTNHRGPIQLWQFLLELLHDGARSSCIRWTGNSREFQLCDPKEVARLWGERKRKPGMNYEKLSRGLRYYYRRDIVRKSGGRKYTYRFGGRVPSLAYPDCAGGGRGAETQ
# Summary of the method: as §1
# [16] = target: T11, ELF3 (Homo sapiens, UniProt P78545 1-371)
# T11 sequence: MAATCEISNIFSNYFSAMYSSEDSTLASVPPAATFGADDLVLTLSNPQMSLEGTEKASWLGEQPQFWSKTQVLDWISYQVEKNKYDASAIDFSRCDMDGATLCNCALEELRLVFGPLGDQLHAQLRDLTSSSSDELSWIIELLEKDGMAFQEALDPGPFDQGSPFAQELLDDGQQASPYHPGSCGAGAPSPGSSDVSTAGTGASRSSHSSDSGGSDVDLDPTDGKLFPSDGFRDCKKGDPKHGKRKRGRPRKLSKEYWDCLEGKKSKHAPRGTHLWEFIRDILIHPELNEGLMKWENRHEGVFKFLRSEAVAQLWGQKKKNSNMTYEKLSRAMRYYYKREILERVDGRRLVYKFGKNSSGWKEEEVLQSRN
# Summary of the method: as §1
# [17] = target: ETV1 (Homo sapiens, UniProt P50549 1-477)
# ETV1, sequence (P50549 whole entry): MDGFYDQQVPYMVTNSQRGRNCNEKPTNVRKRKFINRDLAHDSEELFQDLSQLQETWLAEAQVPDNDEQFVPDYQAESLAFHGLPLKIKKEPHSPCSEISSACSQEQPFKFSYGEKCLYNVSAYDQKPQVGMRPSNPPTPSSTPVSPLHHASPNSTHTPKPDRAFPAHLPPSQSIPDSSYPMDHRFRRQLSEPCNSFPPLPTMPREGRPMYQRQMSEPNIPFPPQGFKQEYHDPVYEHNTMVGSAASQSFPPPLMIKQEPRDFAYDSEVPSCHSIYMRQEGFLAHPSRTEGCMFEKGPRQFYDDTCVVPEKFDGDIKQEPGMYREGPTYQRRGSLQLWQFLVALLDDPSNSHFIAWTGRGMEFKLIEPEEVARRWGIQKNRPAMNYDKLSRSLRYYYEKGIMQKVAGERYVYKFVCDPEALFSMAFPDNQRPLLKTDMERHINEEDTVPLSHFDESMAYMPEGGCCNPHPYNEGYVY
# Summary of the method: as §1
sequence,measurement,setting,value
CAATGC,binding signal,[1],"1.21 fold enrichment (6-mer frequency, TF over GST control)"
same,binding signal,[2],"1.23 fold enrichment (6-mer frequency, TF over GST control)"
same,binding signal,[3],"1.21 fold enrichment (6-mer frequency, TF over GST control)"
same,binding signal,[4],"1.12 fold enrichment (6-mer frequency, TF over GST control)"
same,binding signal,[5],"1.21 fold enrichment (6-mer frequency, TF over GST control)"
same,binding signal,[6],"1.17 fold enrichment (6-mer frequency, TF over GST control)"
same,binding signal,[7],"1.12 fold enrichment (6-mer frequency, TF over GST control)"
same,binding signal,[8],"1.32 fold enrichment (6-mer frequency, TF over GST control)"
same,binding signal,[9],"1.21 fold enrichment (6-mer frequency, TF over GST control)"
same,binding signal,[10],"1.16 fold enrichment (6-mer frequency, TF over GST control)"
same,binding signal,[11],"1.22 fold enrichment (6-mer frequency, TF over GST control)"
same,binding signal,[12],"1.12 fold enrichment (6-mer frequency, TF over GST control)"
same,binding signal,[13],"1.3 fold enrichment (6-mer frequency, TF over GST control)"
same,binding signal,[14],"1.21 fold enrichment (6-mer frequency, TF over GST control)"
same,binding signal,[15],"1.21 fold enrichment (6-mer frequency, TF over GST control)"
same,binding signal,[16],"1.22 fold enrichment (6-mer frequency, TF over GST control)"
same,binding signal,[17],"1.12 fold enrichment (6-mer frequency, TF over GST control)"
